In PubChem BioAssay (NCATS):
A number with no mark means an inactive call. Results filed as inconclusive are left out. Where a call stands in place of a potency, no number is given. Calls of active or inactive are those of the source. Unless noted, calls follow the shape of the dose curve; as a rule, active = well fitted curve in the direction sought with a large enough effect; inconclusive = small, poorly fitted or top-dose-only effect, or another doubt; inactive = no such curve, though single readings can be large; an effect the other way counts as inactive or inconclusive.

Key:
[1] = biological target: Mitogen-activated protein kinase 10 (Mus musculus) (UniProt Q61831); assay: JNK3 AlphaScreen Assay (AID 530; active = well fitted curve in either direction with a large enough effect, not every such curve was filed as active;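 also: kinase came from lysate of stimulated human HepG2 cells; signal reports phosphorylation of biotinylated GST-cJun 1-79 at Ser73 with 10 µM ATP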)
Summary of the method: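 qHTS titrations with 15 min compound pre-incubation before adding ATP (10 uM final). Read-out: AlphaScreen of Ser73-phosphorylated biotin-GST-cJun using HepG2 lysate JNK3 activated by IL-1β and TNFα.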

[2] = Cell Viability - HUV-EC-C (AID 542);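 also: cells exposed to compound for 40 hours; nearly all actives have a fitted effect of over 35% in size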
Summary of the method: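 Cells were seeded at 1000 per well and incubated 5 hr at 37 °C before compound addition. After 40 hr at 37 °C, CellTiter-Glo reagent was added for 20 min and luminescence read. AC50 values came from Hill-equation modelling.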

[3] = Cell Viability - Renal Proximal Tubule (AID 545);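 also: cells exposed to compound for 40 hours; nearly all actives have a fitted effect of over 40% in size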
Summary of the method: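 Rat kidney proximal tubule cells, freshly isolated; 1000 cells/well, 5 hr settle, compound 40 hr 37 °C. CellTiter-Glo 20 min RT, luminescence read. AC50 by standard Hill fit.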

[4] = Cellular Toxicity (caspase-3) HepG2 (AID 654);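 also: cells exposed to compound for 16 hours before reading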
Summary of the method: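 Caspase 3/7 activation in HepG2 is measured as rising luminescence after a 16 hr treatment at 37 °C. Values are scaled between DMSO basal and 100 uM tamoxifen, and AC50 is fitted with the Hill equation.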

[5] = Cellular Toxicity (caspase-3) Jurkat (AID 655); details: Jurkat caspase-3 activation, luminescence; caspase-3 activation: at 92.2 µM (top of the series), DMSO = 0%, tamoxifen = 100%;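 also: cells exposed to compound for 16 h at 37 °C before reading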
Summary of the method: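 Luminescent caspase-3/7 readout (aminoluciferin substrate cleavage) in human T-cell leukemia Jurkat cells after 16 hr compound exposure. Concentration-response normalized to DMSO and 100 uM tamoxifen; AC50 by standard Hill equation.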

[6] = Cellular Toxicity (caspase-3) NIH 3T3 (AID 666)
Summary of the method: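 Cells were plated at 1000 per well and incubated 5 hr at 37°C, then compound was added for 16 hr. Caspase-Glo 3/7 reagent followed for 20 min at room temperature before luminescence was read.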

[7] = Cellular Toxicity (caspase-3) Renal Proximal Tubule (AID 667);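 also: cells exposed to compound for 16 hours at 37 °C before detection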
Summary of the method: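 Luminescent caspase 3/7 signal from peptide-aminoluciferin cleavage measures apoptosis in freshly isolated rat kidney proximal tubule cells after 16 h compound exposure. Concentration-response data are normalized to DMSO and 10 uM staurosporine, and AC50 values come from Hill equation fits.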

[8] = MultiTox-Fluor Cytotoxicity Assay - LYMP1-001 - Dead Cells (AID 946)
Summary of the method: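 Cytotoxicity as increased dead-cell protease fluorescence (bis-AAF-R110, 485/520 nm), read 60 min after MultiTox-Fluor reagent. Human lymphoblastoid line exposed 16 h; Hill-fitted AC50, with DMSO as 0% and 15 uM tetraoctylammonium bromide as 100%.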

[9] = MultiTox-Fluor Cytotoxicity Assay - LYMP1-001 - Live Cells (AID 947)
[10] = MultiTox-Fluor Cytotoxicity Assay - LYMP1-002 - Live Cells (AID 955);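 also: cells exposed to compound for 16 hours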
Summary of the method: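 Cells were seeded at 2500 per well and incubated 5 hr. Compounds were then added for 16 hr at 37 C, followed by MultiTox-Fluor reagent for 60 min at room temperature and fluorescence reading of viable-cell protease signal.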

[11] = Cell Viability - LYMP2-009 (AID 968); also: nearly all actives have a fitted effect of over 55% in size; also: potency is read from the fitted curve at half-maximal effect
[12] = Cell Viability - LYMP2-019 (AID 973); also: nearly all actives have a fitted effect of over 55% in size; also: potency is read from the fitted curve at half-maximal effect
Summary of the method: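 Cytotoxicity is scored as a concentration-dependent drop in cellular ATP after cells (2500/well) receive compound for 24 hr at 37 C. Tetraoctylammonium bromide serves as positive control.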

[13] = Cell Viability - LYMP2-023 (AID 975); also: nearly all actives have a fitted effect of over 55% in size; also: potency is read from the fitted curve at half-maximal effect
Summary of the method: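 Steps: seed 2500 human lymphoblastoid cells per well, incubate 5 hr at 37 C, add compound for 24 hr at 37 C, add CellTiter-Glo, hold 30 min at room temperature, read luminescence. AC50 derived by Hill modelling.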

[14] = Cell Viability - LYMP2-002 (AID 977);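 also: compound exposure lasted 24 h at 37 °C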
Summary of the method: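 Human lymphoblastoid cells (2500/well) in complete medium were preincubated 5 hr at 37 C, then exposed to compounds for 24 hr at 37 C. Intracellular ATP was read by CellTiter-Glo luminescence; AC50 came from Hill-equation concentration-response fits.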

[15] = Cell Viability - LYMP2-026 (AID 989); also: nearly all actives have a fitted effect of over 50% in size
Summary of the method: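 Cells are seeded at 2500 per well and held 5 hr at 37 C. Compounds are added in concentration series for 24 hr, then CellTiter-Glo reagent is applied and luminescence read.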

[16] = Cell Viability - LYMP1-002 - Assay at 24 hr (AID 993)
Summary of the method: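 Acute toxicity is measured as concentration-dependent loss of cellular ATP in a human lymphoblastoid line (Coriell LYMP1-002) after 24 h treatment in complete medium. ATP is quantified by luciferase luminescence and AC50 derived by Hill modelling.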

[17] = biological target: Peroxisome proliferator-activated receptor gamma (Homo sapiens) (UniProt P37231); assay: qHTS assay for small molecule agonists of peroxisome proliferator-activated receptor gamma signaling (AID 588536; active = well fitted curve in the direction sought with a large enough effect in the signal ratio, with a control signal flat, not every such curve was filed as active; the % refers to the signal ratio)
Peroxisome proliferator-activated receptor gamma (Homo sapiens), sequence (P37231 whole entry, looked up): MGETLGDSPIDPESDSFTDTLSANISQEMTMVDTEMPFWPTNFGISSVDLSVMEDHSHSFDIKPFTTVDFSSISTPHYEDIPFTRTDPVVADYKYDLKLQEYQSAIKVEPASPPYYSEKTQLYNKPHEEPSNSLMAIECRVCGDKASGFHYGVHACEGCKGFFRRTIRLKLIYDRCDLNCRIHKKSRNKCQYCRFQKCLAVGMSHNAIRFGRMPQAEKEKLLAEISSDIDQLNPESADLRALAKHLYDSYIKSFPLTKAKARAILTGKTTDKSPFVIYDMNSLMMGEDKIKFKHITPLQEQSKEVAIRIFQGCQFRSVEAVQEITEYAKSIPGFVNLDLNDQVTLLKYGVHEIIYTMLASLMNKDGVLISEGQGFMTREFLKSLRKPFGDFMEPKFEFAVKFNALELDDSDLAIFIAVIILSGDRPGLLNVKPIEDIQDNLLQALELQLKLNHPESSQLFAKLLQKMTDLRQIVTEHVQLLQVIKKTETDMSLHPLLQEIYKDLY
Summary of the method: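 This is an agonist-mode beta-lactamase reporter assay in HEK293 PPAR-gamma-UAS-bla cells with 1% charcoal/dextran FBS. Compound titrations ran 16 h at 37 C before CCF4 detection. EC50 and efficacy are Hill fits scaled to 2 uM rosiglitazone (100%) and DMSO basal.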

[18] = biological target: Vitamin D3 receptor (Homo sapiens) (UniProt P11473); assay: qHTS assay for small molecule agonists of vitamin D receptor signaling (AID 588543; calls by dose curve)
Vitamin D3 receptor (Homo sapiens), sequence (P11473 whole entry, looked up): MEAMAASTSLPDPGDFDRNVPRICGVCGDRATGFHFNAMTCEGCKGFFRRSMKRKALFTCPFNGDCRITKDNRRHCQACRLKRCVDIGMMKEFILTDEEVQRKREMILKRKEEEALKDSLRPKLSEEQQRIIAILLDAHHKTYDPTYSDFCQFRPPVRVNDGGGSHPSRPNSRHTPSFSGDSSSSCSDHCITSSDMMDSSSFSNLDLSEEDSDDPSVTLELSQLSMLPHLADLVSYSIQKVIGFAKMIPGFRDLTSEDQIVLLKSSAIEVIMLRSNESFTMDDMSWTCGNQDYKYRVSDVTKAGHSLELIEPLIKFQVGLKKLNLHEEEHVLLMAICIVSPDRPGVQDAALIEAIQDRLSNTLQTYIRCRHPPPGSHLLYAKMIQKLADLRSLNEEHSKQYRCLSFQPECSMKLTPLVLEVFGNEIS
Summary of the method: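 β-lactamase reporter, VDR-UAS-bla HEK293T, agonist mode. Cells plated 5 h at 37 °C, compound titration 16 h at 37 °C, CCF4 dye 2 h RT, ratio 460/530 nm. Hill fit → EC50, efficacy vs 50 nM 1α,25-(OH)2D3.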

[19] = qHTS assay for small molecule disruptors of the mitochondrial membrane potential - 5 hr assay (AID 651755; calls by dose curve; also: nearly all actives have a fitted effect of over 40% in size)
Summary of the method: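 Membrane-potential dye readout: red aggregate (540 ex/590 em) versus green monomer (490 ex/535 em) fluorescence after 30 min dye loading, following 5 hr compound exposure at 37C of overnight-plated HepG2 cells.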

[20] = Cell Viability - LYMP2-011 (AID 969); also: nearly all actives have a fitted effect of over 60% in size; also: potency is read from the fitted curve at half-maximal effect
Summary of the method: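 In this qHTS cytotoxicity format, compounds are tested across concentrations on human lymphoblastoid cells in complete medium for 24 hours at 37 C. Viability is taken as cellular ATP measured by luciferase luminescence.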

| Structure (SMILES) | Potency [1] | Potency [2] | outcome [3] | outcome [4] | caspase-3 activation [5] | Potency [6] | outcome [7] | outcome [8] | outcome [9] | outcome [10] | Potency [11] | Potency [12] | Potency [13] | Potency [14] | Potency [15] | Potency [16] | outcome [17] | outcome [18] | Potency [19] | Potency [20] |
| --- | --- | --- | --- | --- | --- | --- | --- | --- | --- | --- | --- | --- | --- | --- | --- | --- | --- | --- | --- | --- |
| Oc1cc(Cl)ccc1Cl | inactive | inactive | inactive | inactive | 1.27% | inactive | inactive | inactive | inactive | inactive | inactive | inactive | inactive | inactive | inactive | inactive | inactive | inactive | inactive | – |
| ClC=CCl | inactive | inactive | inactive | – | 1.45% | inactive | – | inactive | inactive | inactive | inactive | inactive | inactive | inactive | inactive | inactive | – | inactive | inactive | inactive |
| ClCC(Br)CBr (stereo not given) | inactive | inactive | inactive | inactive | 0.662% | inactive | inactive | inactive | inactive | inactive | inactive | inactive | inactive | – | inactive | inactive | inactive | inactive | inactive | inactive |
| CCC#N | inactive | inactive | inactive | inactive | -0.741% | inactive | inactive | inactive | inactive | inactive | – | inactive | inactive | inactive | inactive | inactive | – | inactive | – | inactive |
| NNC(N)=S | inactive | inactive | inactive | inactive | – | inactive | inactive | inactive | inactive | inactive | inactive | inactive | inactive | inactive | inactive | inactive | inactive | inactive | inactive | – |
| ClC(Cl)C(Cl)Cl | inactive | inactive | inactive | inactive | 1.02% | inactive | inactive | inactive | inactive | inactive | inactive | – | inactive | inactive | inactive | inactive | inactive | inactive | inactive | inactive |
| OC[P+](CO)(CO)CO | inactive | inactive | inactive | inactive | 16.2% | inactive | inactive | inactive | inactive | inactive | 25.1 µM (active) | 15.8 µM (active) | 25.1 µM (active) | – | – | – | inactive | inactive | inactive | 39.8 µM (active) |
| C1CC2OC2CC1C1CO1 (stereo not given) | inactive | inactive | inactive | inactive | -1.28% | – | inactive | inactive | inactive | inactive | inactive | inactive | inactive | inactive | inactive | inactive | inactive | inactive | inactive | inactive |
